Rows were chosen to be rich in hits. Some 4.1% of all compounds tested hit in one or more screens of this group.
DAX1 inh-1 – NR0B1 (DAX1) inhibition; P51843; HEK293 Gal4-DAX1 luciferase reporter, luminescence; inhibition, % at 6.75 µM; 340,000 compounds, 0.99% hits; AID 504766;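 active = inhibition above the mean over all tested compounds plus 3 SD, cut at about 4.2% in these data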;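 also: inhibition shows as a rise in luminescence from relieved DAX1 repression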
Target sequence (P51843 207-470 limits assumed): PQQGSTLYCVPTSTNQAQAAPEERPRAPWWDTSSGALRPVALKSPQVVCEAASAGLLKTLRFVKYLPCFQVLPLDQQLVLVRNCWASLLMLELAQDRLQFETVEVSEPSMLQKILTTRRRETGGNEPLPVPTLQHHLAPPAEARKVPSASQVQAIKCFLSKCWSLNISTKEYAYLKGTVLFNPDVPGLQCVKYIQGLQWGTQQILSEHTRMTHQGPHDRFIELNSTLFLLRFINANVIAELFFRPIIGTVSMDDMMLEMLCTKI
DAX1 inh-2 – blocks DAX1 repression of SF-1 activated StAR promoter; 370,000 compounds, 1.1% hits; HEK293T StAR-luciferase reporter, SF-1/DAX-1 repression relief; AID 652010; inhibition, % at 6.8 µM;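 active = inhibition above the mean over all tested compounds plus 3 SD, cut at about 3.6% in these data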;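 also: higher inhibition means more luminescence from relief of DAX-1 repression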
hgDAF-12 ag – activates the H. glycines DAF-12 receptor ligand-binding domain; HEK293 GAL4-hgDAF12 UAS-luciferase reporter, agonist luminescence; normalized to butyrate control; activation, % at 6.8 µM; 370,000 compounds, 1.8% hits; AID 687014;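 active = activation above a cutoff set at the mean of all screened compounds plus 3 SD, cut at about 10% in these data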
PolyA inhibitor – yeast polyadenylation inhibition; AID 1875; S. cerevisiae SKY197-pL101 polyadenylation reporter, beta-gal luminescence; efflux-impaired pdr1/pdr3 knockout yeast; score 100 = 6 SD above DMSO; 300,000 compounds, 0.02% hits; activity score, % at 12 µM;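 active = lowest replicate activity score at least 50, where 100 means six control SD above control mean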;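 also: yeast exposed to compound for 9 h at 30 °C; higher score means more reporter readthrough which indicates perturbed polyadenylation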
ssDAF12 agonist – activators of S. stercoralis DAF-12 nuclear receptor | HEK293 ssDAF-12/GRIP1 lit1-tk-luc reporter, luminescence; % of 3 µM dafachronic acid response | activation, % at 6.8 µM | 370,000 compounds, 1% hits;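 active = activation above the mean over all tested compounds plus 3 SD, cut at about 0.9% in these data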
hcDAF-12 act – activates DAF-12 receptor from parasite H. contortus. HEK293 hcDAF-12 lit1-tk-luc reporter, luminescence; 0% DMSO, 100% Δ7-dafachronic acid. activation, % at 6.8 µM. 370,000 compounds, 1.4% hits;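 active = activation above the mean of all tested compounds plus 3 SD, cut at about 5.5% in these data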
DAX1 conf – confirmation of human DAX1 (NR0B1) inhibitors; shares compounds with DAX1 inh-2; HEK293T StAR-promoter luciferase reporter, SF-1/DAX-1 repression; inhibition, % at 6.8 µM; 2,400 compounds, 87% hits;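 active = inhibition above the average of every tested compound plus 3 SD, cut at about 3.8% in these data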;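 also: active compounds raise luminescence by relieving repression of the StAR reporter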
Target sequence (P51843 whole entry, looked up): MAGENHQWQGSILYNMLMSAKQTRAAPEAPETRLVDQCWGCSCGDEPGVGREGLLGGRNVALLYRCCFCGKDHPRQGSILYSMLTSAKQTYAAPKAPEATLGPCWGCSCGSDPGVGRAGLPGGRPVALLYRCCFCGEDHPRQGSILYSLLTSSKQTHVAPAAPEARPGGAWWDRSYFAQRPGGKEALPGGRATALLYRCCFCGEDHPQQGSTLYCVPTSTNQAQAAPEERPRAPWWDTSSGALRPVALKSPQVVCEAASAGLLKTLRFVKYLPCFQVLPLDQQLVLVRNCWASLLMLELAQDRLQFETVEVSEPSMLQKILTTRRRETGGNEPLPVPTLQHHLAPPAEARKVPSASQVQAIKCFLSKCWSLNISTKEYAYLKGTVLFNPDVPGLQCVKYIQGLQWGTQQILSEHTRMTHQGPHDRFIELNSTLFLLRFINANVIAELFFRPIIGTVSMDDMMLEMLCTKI
SF1 AF2mut Luc – counter-screen for DAX1 inhibitors: nonselective inhibitors with SF-1 AF2 mutant | AID 652136 | shares compounds with DAX1 inh-2 | inhibition, % at 6.8 µM | HEK293 StAR-luciferase, luminescence | 2,400 compounds, 78% hits;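 active = inhibition above the mean of all tested compounds plus 3 SD, cut at about 3% in these data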
Each line names hits and unclear results; the compound was inactive in the other large screens (follow-up assays come after a bar, where shown).

O=C(Nc1ccc(S(=O)(=O)N2CCCCCC2)cc1)c1[nH]ncc1[N+](=O)[O-]	DAX1 inh-2 7.0 | DAX1 conf inactive | SF1 AF2mut Luc inactive
Clc1cccc(Cc2c(-c3cccc(Cl)c3)nc3ccc(Br)cn23)c1	none (no result: DAX1 inh-1, PolyA inhibitor)
Cc1ccc(NC(=O)c2cncc(Br)c2)nc1	DAX1 inh-2 4.5 | DAX1 conf 5.8 | SF1 AF2mut Luc 6.3
Cc1cccc(Cn2c(=O)n(-c3ccc(CC(=O)NCc4ccco4)cc3)c(=O)c3sccc32)c1	none
COc1ccccc1Oc1ncnc2c1cnn2-c1ccccc1	DAX1 inh-2 4.7, hgDAF-12 ag 11.6 | DAX1 conf inactive | SF1 AF2mut Luc 3.6
O=C(CC1SC(N2CCCCC2)=NC1=O)Nc1cccc(C(=O)Nc2ncccc2O)c1 (stereo not given)	DAX1 inh-2 7.9, hgDAF-12 ag 11 | DAX1 conf 9.7 | SF1 AF2mut Luc 9.1
CCCCc1ccc(NC(=O)c2cnccn2)cc1	DAX1 inh-2 8.9, hgDAF-12 ag 11.6 | DAX1 conf 11.1 | SF1 AF2mut Luc 7.5
C=CCNC(=O)NC(=O)COC(=O)CC(NC(N)=O)c1ccc(Cl)cc1 (stereo not given)	none
CCOc1cc2c(cc1O)C(=NOC)CC1C2CCC2(C)C(O)CCC12 (stereo not given)	DAX1 inh-2 4.3 (no result: PolyA inhibitor)
O=C(Nc1ccc2c(c1)OCCO2)c1ccc(Br)s1	DAX1 inh-2 5.9, hgDAF-12 ag 12, ssDAF12 agonist 1.5, hcDAF-12 act 5.8 | DAX1 conf 14 | SF1 AF2mut Luc 5.6
CC(C)(C)CC(=O)NC(=S)Nc1ccccc1[N+](=O)[O-]	none
COc1ccccc1C(=O)NCCC(=O)NC1CCC(C)CC1 (stereo not given)	DAX1 inh-2 8.7 (no result: PolyA inhibitor) | DAX1 conf 10.3 | SF1 AF2mut Luc 4.6
CCCC[C@@H]1C(=O)N2N=C(c3ccccc3)c3ccccc3[C@H]2N2N=C(c3ccccc3)c3ccccc3[C@@H]12	none (no result: DAX1 inh-1, PolyA inhibitor)
COc1ccc(CC(O)COS(N)(=O)=O)cc1 (stereo not given)	none
CC(C)(C)NC(=O)C(c1ccc(-c2ccccc2)cc1)n1c(=O)c(-c2cc3ccccc3[nH]2)nc2ccccc21 (stereo not given)	DAX1 inh-2 4.9, ssDAF12 agonist 1.4 (no result: DAX1 inh-1, PolyA inhibitor) | DAX1 conf 4.4 | SF1 AF2mut Luc 4.6
Cc1ccc(C(=O)N2CCN(c3ccc(N4CCOCC4)nn3)CC2)cc1	none
O=C(CCCSc1ccc(Cl)cc1)Nc1ccccc1O	none (no result: DAX1 inh-2, hgDAF-12 ag, ssDAF12 agonist, hcDAF-12 act)
COc1ccc(C(=O)Nc2nnc(SCC(=O)NCc3ccco3)s2)c(OC)c1	DAX1 inh-2 5.0 | DAX1 conf 5.5 | SF1 AF2mut Luc inactive
Cc1cccc(NC(=O)NC2CCCCCCC2)c1	DAX1 inh-2 5.7 (no result: PolyA inhibitor) | DAX1 conf 4.9 | SF1 AF2mut Luc 3.6
CN(Cc1cn(Cc2ccccc2)nn1)S(=O)(=O)c1ccc(F)cc1Br	none (no result: DAX1 inh-1, PolyA inhibitor)
Fc1cc(Cl)c(OCc2noc(-c3ccsc3)n2)c(Cl)c1	none
CCN(CC)C(=O)CC[C@H]1CC[C@]2(CCCN(Cc3ccc(Br)cc3)C2)O1	none (no result: DAX1 inh-1, PolyA inhibitor)
NS(=O)(=O)c1ccc(N2N=C(c3ccccc3)CC2c2ccccc2)cc1 (stereo not given)	none
Cc1ccc(S(=O)(=O)N2CCN(C(=O)Cn3cnc4c3c(=O)n(C)c(=O)n4C)CC2)cc1C	DAX1 inh-2 5.0 (no result: PolyA inhibitor) | DAX1 conf inactive | SF1 AF2mut Luc inactive
N/C(=N\OC(=O)c1ccc(Cl)cc1)c1ccn[nH]1	DAX1 inh-2 15 | DAX1 conf 13 | SF1 AF2mut Luc 7.8
COc1ccc(-n2nc3ccc(N)cc3n2)cc1Cl	none
COc1ccccc1C(=O)Nc1nnc(SCC(=O)NCC2CCCO2)s1 (stereo not given)	DAX1 inh-2 10, hgDAF-12 ag 11 | DAX1 conf 9.6 | SF1 AF2mut Luc 9.2
Cc1cccc2nc(COc3ccc(-c4ccccc4)cc3)cn12	none (no result: DAX1 inh-1, DAX1 inh-2, hgDAF-12 ag, ssDAF12 agonist, hcDAF-12 act)
COc1ccc(C(CNC(=O)c2cccc(S(=O)(=O)Nc3ccccc3OC)c2)N2CCCC2)cc1 (stereo not given)	DAX1 inh-2 5.7 | DAX1 conf 6.3 | SF1 AF2mut Luc 3.4
CC(=O)c1cccc(NC(=O)c2sc3nc4n(c(=O)c3c2C)CCCCC4)c1	none
O=C(Nc1ccnn1C1CCN(Cc2cccc(OCCO)c2)CC1)C1CC1	none
CCCCN(C(C)=O)c1ccc(S(=O)(=O)NC2=NCCCCC2)cc1NC(C)=O	none (no result: PolyA inhibitor)
CSc1cccc(NC(=O)c2sc3nc4n(c(=O)c3c2C)CCC4)c1	DAX1 inh-2 5.1 | DAX1 conf inactive | SF1 AF2mut Luc inactive
O=C(NCCc1ccccc1Cl)[C@@H]1CCCN1C(=O)[C@@H](NC(=O)N1CCOCC1)c1ccccc1	none (no result: DAX1 inh-1, PolyA inhibitor)
COc1ccc(-c2ccnc3c(Br)c(C)nn23)cc1	DAX1 inh-2 4.8 (no result: PolyA inhibitor) | DAX1 conf inactive | SF1 AF2mut Luc inactive
COC(=O)c1cc2c(c3c4cc(OC)ccc4n(S(=O)(=O)c4cccc(C)c4)c13)C(=O)N(Cc1ccc(C(F)(F)F)cc1)C2	none (no result: DAX1 inh-1, PolyA inhibitor)
O=C(NN=Cc1cccc(OCc2ccccc2)c1)c1cc(-c2ccc(Cl)cc2)n[nH]1	none (no result: DAX1 inh-1, PolyA inhibitor)
CCCCOCC1CN(CCCC)S(=O)(=O)c2c(Oc3ccc(OC)cc3)cccc2O1 (stereo not given)	none (no result: DAX1 inh-1, PolyA inhibitor)
O=C(N[C@H]1/C=C\[C@@H](O)CCCC1)OCc1ccccc1	DAX1 inh-2 7.6, hgDAF-12 ag 11 (no result: PolyA inhibitor) | DAX1 conf 11 | SF1 AF2mut Luc 9.1
COc1cccc(-c2nnc(-c3ccc4ccccc4c3)o2)c1	DAX1 inh-2 5.5 (no result: PolyA inhibitor) | DAX1 conf 14.8 | SF1 AF2mut Luc 6.1
O=C1CN(C(=O)CNC(=O)c2ccc(Cl)cc2Cl)CCN1	none
CCc1ccc(C(=O)Nc2nc(C)cs2)s1	DAX1 inh-2 15.6, hgDAF-12 ag 11.4 | DAX1 conf 9.9 | SF1 AF2mut Luc 6.1
O=C(NC1CCCCN(Cc2ccc(Cl)cc2)C1=O)c1ccc(Cl)cc1Cl (stereo not given)	none (no result: DAX1 inh-1, PolyA inhibitor)
Cc1ccc(NC(=O)c2cnccn2)nc1	DAX1 inh-2 4.6 | DAX1 conf 5.0 | SF1 AF2mut Luc 3.3
Cc1ccc(-c2nc3cc(C)c(Br)c(C)n3c2Cc2cccc(F)c2)cc1	DAX1 inh-2 5.7, hgDAF-12 ag 13, ssDAF12 agonist 1.9, hcDAF-12 act 6.2 (no result: DAX1 inh-1, PolyA inhibitor) | DAX1 conf 6.2 | SF1 AF2mut Luc 5.3
CCc1ccc(-c2csc(NC(=O)C3CCCO3)c2C(=O)OC(C)C)cc1 (stereo not given)	none
